In the library only some 0.74% were active in any assay of this set; here they are far more common.
Akt phos inh: HTS Assay for Inhibitors of Akt Phophorylation: Primary Screen | 0.32% of 360,000 active | activity change, % for hits at 50 µM | Neuro2A IGF-stimulated pAkt S473 HTRF, 20 min; stronger effect = lower value | AID 651550, 2012; in the data active = activity change below about -80%; inconclusive = mostly about -51% to -80%
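Single-point screen (50 µM final compound) in Neuro2A cells stimulated 20 min with 6 nM IGF at 37 deg C. After lysis, Ser473-phosphorylated Akt read by HTRF (ex 330 nm, em 615/665 nm) as the 665/615 ratio.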
PINK1 expr mod: A Quantitative High throughput Screen to Identify Chemical Modulators of PINK1 Expression; AID 624263, 2012; PINK1 immunofluorescence, high-content cytometry, 24 h; 0.2% of 410,000 active; Potency, µM (series often up to 76.6 µM), actives largely listed as activators; active = well fitted activation curve with a large enough effect; inconclusive = small, poorly fitted or top-dose-only effect; cell line not stated here; note: nearly all actives have a fitted effect of over 65% in size
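Stable cell line, 250 cells/well, 12 h attachment; compounds pinned at 5 concentrations, 24 h; CCCP control. Fixed with nuclear dye, primary antibodies 12 h at 10 degrees C, secondary plus cell stain; laser-scanning cytometer read.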
LDHA block: qHTS assay for inhibitors of human lactate dehydrogenase; 0.15% of 480,000 active; activity change, % (values are at about 110 or 230 µM); L-lactate dehydrogenase A chain (Homo sapiens), P00338; purified LDHA, NADH/diaphorase-resazurin fluorescence; stronger effect = lower value; in the data active = activity change below about -30%; inconclusive = mostly about -25% to -30%
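Human LDH5 at 2 nM final in Tris HCl pH 7.4 with 0.06 mM NADH and 0.2 mM pyruvate, reacted 5 minutes at room temperature. Remaining NADH coupled via diaphorase/resazurin; resorufin fluorescence read at 0 and 20 minutes, normalized to enzyme-free and DMSO wells.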
Vif-APOBEC3F blk: qHTS for Inhibitors of Vif-A3F Interactions: qHTS; HeLa A3F-eYFP + Vif (tagged APOBEC3F with the HIV-1 protein that degrades it), YFP fluorescence increase; Potency, µM (highest dose often 46.1 µM); 0.2% of 390,000 active; AID 602313, 2012; note: nearly all actives have a fitted effect of over 65% in size
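HeLa cells stably expressing Vif plus C-terminally eYFP-tagged A3F were seeded, incubated overnight at 37 deg C, dosed with compound, incubated overnight again at 37 deg C. Yellow fluorescence (Ex 488/Em 500-530) reported blocked Vif-mediated A3F-eYFP degradation.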
Glioma ERSR ind: qHTS for Inducers of the Endoplasmic Reticulum Stress Response (ERSR) in Human Glioma: qHTS; U87-MG GRP78 promoter luciferase reporter, 16 h; 0.02% of 420,000 active; Potency, µM, hits mostly activators; note: series mostly up to about 76 µM; nearly all actives have a fitted effect of over 35% in size
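ERSR induction read as luciferase luminescence (Bright-Glo, 10 min at room temperature) in stably transfected human U87-MG glioma cells exposed to compounds for 16 h, using GRP78 as sensor.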
Vif-APOBEC3G blk: qHTS for Inhibitors of Vif-A3G Interactions: qHTS; DNA dC->dU-editing enzyme APOBEC-3G (Homo sapiens), Q9HC16; HeLa A3G-eYFP + Vif (tagged APOBEC3G with the HIV-1 protein that degrades it), YFP fluorescence, overnight; Potency, µM (doses to about 46.1 µM), usual class: inhibitors; 0.076% of 410,000 active; note: nearly all actives have a fitted effect of over 60% in size
Target sequence (Q9HC16 whole entry, looked up): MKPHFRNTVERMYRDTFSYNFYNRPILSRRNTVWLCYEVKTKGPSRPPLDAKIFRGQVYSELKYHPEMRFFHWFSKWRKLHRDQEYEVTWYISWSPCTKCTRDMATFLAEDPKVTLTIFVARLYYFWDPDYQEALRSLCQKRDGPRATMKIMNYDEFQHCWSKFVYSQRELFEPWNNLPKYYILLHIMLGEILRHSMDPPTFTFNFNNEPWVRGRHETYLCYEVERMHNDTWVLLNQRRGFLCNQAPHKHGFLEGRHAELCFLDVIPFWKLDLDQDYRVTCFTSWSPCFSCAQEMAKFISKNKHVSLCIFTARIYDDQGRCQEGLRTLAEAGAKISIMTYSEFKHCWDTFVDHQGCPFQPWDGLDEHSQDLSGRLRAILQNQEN
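HeLa cells stably expressing Vif and C-terminally eYFP-tagged A3G, seeded overnight at 37 deg C, then exposed to compound by pintool overnight at 37 deg C. Rise in yellow fluorescence (Ex 488/Em 500-530, Acumen) marks blocked Vif-driven A3G degradation.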
Of the large screens only hits and unclear results are named; the others gave an inactive call; ! = not active in a repeat. Unless noted, calls come from the whole dose curve; as a rule, active = well fitted curve in the direction sought with a large enough effect; inconclusive = small, poorly fitted or top-dose-only effect, or another doubt; inactive = no such curve, though single readings can be large; an effect the other way counts as inactive or inconclusive.

O=C(Nc1nc2ccccc2[nH]1)C1CC(=O)N(c2ccc3c(c2)OCCO3)C1 (stereo not drawn)	Akt phos inh -112%
N#Cc1cccc(Oc2ccc(F)cc2)c1C#N	none (no result: Akt phos inh, PINK1 expr mod, Vif-APOBEC3F blk, Glioma ERSR ind, Vif-APOBEC3G blk)
Cc1cc(C)nc(Nc2nc(C(N)Cc3ccccc3)cs2)n1 (stereo not drawn)	Vif-APOBEC3G blk 4.47µM (no result: Vif-APOBEC3F blk)
C[n+]1c(-c2ccccc2)cc2c(=Cc3ccc([N+](=O)[O-])cc3)c3ccccc3n21	PINK1 expr mod 4.47µM
C#CCOc1ccccc1CNC1CCN(Cc2ccccc2)CC1	LDHA block -31
O=[N+]([O-])c1ccccc1S(=O)(=O)Nc1cccc(-c2ccc(N3CCOCC3)nn2)c1	none
COc1ccc(-c2ccc3c(N)c(C(=O)Nc4ccc(C(F)(F)F)cc4)sc3n2)cc1OC	none (no result: Akt phos inh)
Nc1ccccc1C=C1Cc2ccccc2C1=O	Vif-APOBEC3F blk 6.31µM, Vif-APOBEC3G blk inconclusive
Cc1c(Cl)cccc1NC(=S)NCC1(N(C)C)CCCCC1	none (no result: Akt phos inh, PINK1 expr mod, Vif-APOBEC3F blk, Glioma ERSR ind, Vif-APOBEC3G blk)
COc1cccc(NC(=O)c2sc3nc(C)c(C(=O)Nc4ccc(C)cc4C)c(-c4sccc4C)c3c2N)c1	none (no result: Akt phos inh)
Cc1ccc(S(=O)(=O)c2cc3ccccc3oc2=Nc2ccc3c(c2)OCCO3)cc1	none
Cc1ccc(NC(=O)N2CC=C(c3c[nH]c4ccccc34)CC2)cc1Cl	Vif-APOBEC3F blk inconclusive, Vif-APOBEC3G blk inconclusive (no result: Akt phos inh)
COC(=O)c1cc(COC(=O)Cc2coc3cc(C)c(C)cc23)oc1C	none (no result: Akt phos inh, PINK1 expr mod, Vif-APOBEC3F blk, Glioma ERSR ind, Vif-APOBEC3G blk)
CC1(C)CC(N2CCN(Cc3ccccc3)CC2)=CC(=[N+]2CCCCC2)C1	PINK1 expr mod inconclusive, LDHA block -43.1
COC(=O)c1sccc1NC(=O)c1cc(-c2ccc(C)cc2C)nc2ccccc12	Akt phos inh -117.0%
Cc1ccc(NC(=O)c2cc(-c3cccs3)nc3ccccc23)c(C)c1	none (no result: Akt phos inh)
O=C1/C(=C/c2c[nH]c3ccccc23)CCC/C1=C\c1c[nH]c2ccccc12	Vif-APOBEC3F blk 22µM, Vif-APOBEC3G blk inconclusive
COc1cccc(C(=O)COC(=O)C(CC(=O)c2ccccc2)Nc2ccccc2OC)c1 (stereo not drawn)	none (no result: Akt phos inh, PINK1 expr mod, Vif-APOBEC3F blk, Glioma ERSR ind, Vif-APOBEC3G blk)
c1ccc(-c2nn3c(C4CCCCC4)nnc3s2)cc1	Akt phos inh -114% (no result: Vif-APOBEC3F blk)
CCc1cc(C(Nc2nc(C)cc(C)n2)c2ccccc2)c(NC(=O)c2ccco2)s1 (stereo not drawn)	none (no result: Akt phos inh, PINK1 expr mod, Vif-APOBEC3F blk, Glioma ERSR ind, Vif-APOBEC3G blk)
CCCCCCNc1nc2c(c(=O)n(C)c(=O)n2C)n1Cc1cc(OC)ccc1Cl	none (no result: Akt phos inh, PINK1 expr mod, Vif-APOBEC3F blk, Glioma ERSR ind, Vif-APOBEC3G blk)
CC(C)NC(=O)c1ccccc1NC(=O)Cn1cnc2c1c(=O)n(C)c(=O)n2C	none (no result: Akt phos inh, PINK1 expr mod, Vif-APOBEC3F blk, Glioma ERSR ind, Vif-APOBEC3G blk)
CCOC(=O)c1cnc2c(Cl)c(Cl)ccc2c1NCC(C)O (stereo not drawn)	none (no result: Akt phos inh, PINK1 expr mod, Vif-APOBEC3F blk, Glioma ERSR ind, Vif-APOBEC3G blk)
COc1cccc(NC(=O)c2sc3nc(C)c(C(=O)Nc4ccc(C)cc4C)c(-c4ccco4)c3c2N)c1	Vif-APOBEC3F blk inconclusive (no result: Akt phos inh)
CC(C)c1nnc(NC(=O)c2cc(=O)c3cc(Cl)cc(Cl)c3o2)s1	LDHA block -35 (no result: Akt phos inh, PINK1 expr mod, Vif-APOBEC3F blk, Glioma ERSR ind, Vif-APOBEC3G blk)
CC(C)c1noc(CCCC(=O)NC(C)c2cccs2)n1 (stereo not drawn)	none (no result: Akt phos inh, PINK1 expr mod, Vif-APOBEC3F blk, Glioma ERSR ind, Vif-APOBEC3G blk)
O=C(C[C@H]1C/C=C\C[C@H](NC(=O)OCC2c3ccccc3-c3ccccc32)C(=O)O[C@H](c2ccccc2)CNC1=O)N[C@H](CO)Cc1ccccc1	Glioma ERSR ind 28.2µM
N[C@@H](Cc1cc(I)c(Oc2ccc(O)c(I)c2)c(I)c1)C(=O)O	LDHA block -34.8!
CCc1ccc(NC(=O)c2sc3nc(C)c(C(=O)Nc4ccc(C)cc4C)c(-c4ccco4)c3c2N)cc1	Vif-APOBEC3F blk 12.6µM (no result: Akt phos inh)
Cc1onc(-c2c(F)cccc2Cl)c1C(=O)OCC(=O)C(C)(C)C	none (no result: Akt phos inh, PINK1 expr mod, Vif-APOBEC3F blk, Glioma ERSR ind, Vif-APOBEC3G blk)
COc1ccc(-c2nnc(SCC(=O)NCCc3ccccc3)o2)cc1	Akt phos inh -123.9%
COc1ccc(-c2nsc(SCC(=O)Nc3cc(C)on3)n2)cc1	Akt phos inh -81.2%
O=C(O)c1cc(N2C(=O)C3CC=CCC3C2=O)ccc1NCc1cccnc1 (stereo not drawn)	Akt phos inh -116.0% (no result: Vif-APOBEC3F blk)
CC1C=CC2C(=O)N(CC(F)(F)F)C(=O)C2C1C(=O)O (stereo not drawn)	none (no result: Akt phos inh, PINK1 expr mod, Vif-APOBEC3F blk, Glioma ERSR ind, Vif-APOBEC3G blk)
Cc1ccc2[nH]c(O)c(N=Nc3ccccc3[N+](=O)[O-])c2c1	none

Assay outcomes from PubChem BioAssay.
